{"source": "PubChem BioAssay (NCI)", "note": "“And” between values parts separate entries of the source, which are not always exact repeats. Identical values can stand only once. This is part of a sample that, as a whole, favours compounds with a hit. Of some 83,000 tested, about 20% had one in any assay.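 The test compound was applied at a single concentration to cells in 96-well plates for 48 hours, and percent growth was recorded.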 The source made the active and inactive calls. Where a SMILES comes first, the peptide text is derived from it. [ ]: non-standard residue; d: D form. ξ: configuration not given here. ξV = CC(C)C(N)C(=O)O", "data": [{"system": "EKVX NSCLC", "test": "NCI-60 one-dose screen, 48 h (100 = growth as untreated, 0 = no growth, -100 = all killed)", "conditions": "0.0025 µM", "description": "(§1) Growth inhibition of the EKVX human Non-Small Cell Lung tumor cell line is measured as a screen for anti-cancer activity. Cells are grown in 96 well plates and exposed to the test compound for 48 hours. Compounds are tested at a single concentration, which is 10^-5 M for most compounds. The reported endpoint is percent growth (GI% or GIPRCNT), where numbers from 0 - 100% represent growth inhibition, and numbers from -100% - 0 represent cell death. For example, a value of 40 represents 60% growth inhibition. A value of 0 means no net growth occurred over the course of the experiment. A value of -40 indicates 40% of cells at the beginning of the experiment died by the end of the experiment. A value of -100 means all cells are dead at the end of the experiment.\n(§2) NCI-60 Human Tumor Cell Lines Screen was performed using the standard one-dose NCI protocol, which is described in more detail at https://dtp.cancer.gov/discovery_development/nci-60/default.htm.\n(§3) Compounds with GIPRCNT values below 10 were considered active. Activity score was based on GIPRCNT using the following formula: […]\n(§4) Score is 0 for GIPRCNT values of 100 or above, 50 for GIPRCNT values of 0, and 100 for GIPRCNT values of -100.", "values": [{"smiles": "COc1cccc2c1C(=O)c1c(O)c3c(c(O)c1C2=O)C[C@@](O)(C(=O)CO)C[C@@H]3OC1CC(N)C(O)C(C)O1", "note": "(stereo not given in full)", "growth": "102% (inactive)"}]}, {"system": "EKVX NSCLC", "test": "NCI-60 one-dose screen, 48 h (100 = growth as untreated, 0 = no growth, -100 = all killed)", "conditions": "1 µM", "description": "as §1, §2, §3, §4", "values": [{"smiles": "COc1cccc2c1C(=O)c1c(O)c3c(c(O)c1C2=O)C[C@@](O)(C(=O)CO)C[C@@H]3OC1CC(N)C(O)C(C)O1", "note": "(stereo not given in full)", "growth": "65.8% (inactive)"}]}, {"system": "EKVX NSCLC", "test": "NCI-60 one-dose screen, 48 h (100 = growth as untreated, 0 = no growth, -100 = all killed)", "conditions": "2.5 µM", "description": "as §1, §2, §3, §4", "values": [{"smiles": "COc1cccc2c1C(=O)c1c(O)c3c(c(O)c1C2=O)C[C@@](O)(C(=O)CO)C[C@@H]3OC1CC(N)C(O)C(C)O1", "note": "(stereo not given in full)", "growth": "88.8% (inactive)"}]}, {"system": "EKVX NSCLC", "test": "NCI-60 one-dose screen, 48 h (100 = growth as untreated, 0 = no growth, -100 = all killed)", "conditions": "10 µM", "description": "as §1, §2, §3, §4", "values": [{"smiles": "CC(C)C(NC(=O)CN)C(=O)O", "note": "(stereo not given) (H-Gly-[ξV]-OH)", "growth": "102% (inactive) and 103% (inactive)"}, {"smiles": "CCCCCCCCCCSC(=N)N", "growth": "92.1% (inactive)"}, {"smiles": "Oc1ccc(N=Nc2ccccn2)c(O)c1", "growth": "24.1% (inactive)"}, {"smiles": "COc1cccc2c1C(=O)c1c(O)c3c(c(O)c1C2=O)C[C@@](O)(C(C)=O)C[C@@H]3OC1CC(N)C(O)C(C)O1", "note": "(stereo not given in full)", "growth": "-3.48% (active)"}, {"smiles": "NC(=O)SCC(=O)NNc1ccccc1", "growth": "99.4% (inactive)"}, {"smiles": "CCN1/C(=C/C=C/C=C/c2sc3ccccc3[n+]2CC)Sc2ccccc21", "growth": "-31.9% (active)"}, {"smiles": "CCCCCCCCCCCCSC(=NC)NC", "growth": "71.1% (inactive)"}, {"smiles": "OCC1OC(n2cnc3c(=S)nc[nH]c32)C(O)C1O", "note": "(stereo not given)", "growth": "106% (inactive) and 119% (inactive)"}, {"smiles": "CCCC1CCC(=C2C(=O)CCC2=O)O1", "note": "(stereo not given)", "growth": "86.2% (inactive) and 101% (inactive)"}, {"smiles": "NNc1c2ccccc2nc2ccccc12", "growth": "58.3% (inactive)"}, {"smiles": "CC(=O)OCC(OC(C)=O)C(OC(C)=O)C(OC(C)=O)C(OC(C)=O)C(/C=N/Nc1ccccc1)=N/Nc1ccccc1", "note": "(stereo not given)", "growth": "60% (inactive)"}, {"smiles": "O=[N+]([O-])C1=C(c2ccccc2)SC=C(c2ccccc2)S1", "growth": "92.3% (inactive)"}, {"smiles": "Nc1c2ccccc2nc2ccccc12", "growth": "-24.1% (active) and 43.9% (inactive) and 57.3% (inactive)"}, {"smiles": "CCCCCCCCCCCCCCCCCCOCC(COP(=O)([O-])OCC[N+](C)(C)C)OC", "note": "(stereo not given)", "growth": "119% (inactive)"}, {"smiles": "Nc1nc(=S)c2ncn(C3OC(CO)C(O)C3O)c2[nH]1", "note": "(stereo not given)", "growth": "110% (inactive) and 23.3% (inactive)"}, {"smiles": "CCCCCC(C)c1ccc(O)c(C)c1", "note": "(stereo not given)", "growth": "108% (inactive)"}, {"smiles": "CN1CCN(CCCN2c3ccccc3Sc3ccc(C(F)(F)F)cc32)CC1", "growth": "66.9% (inactive)"}, {"smiles": "COc1cccc2c1C(=O)c1c(O)c3c(c(O)c1C2=O)C[C@@](O)(C(=O)CO)C[C@@H]3OC1CC(N)C(O)C(C)O1", "note": "(stereo not given in full)", "growth": "24.6% (inactive)"}, {"smiles": "CC[N+](CC)=c1ccc2nc3c(cc(N)c4ccccc43)oc-2c1", "growth": "-66.6% (active)"}, {"smiles": "NNc1ccc2ccccc2c1", "growth": "76.7% (inactive) and 93% (inactive)"}, {"smiles": "O=C(O)COc1ccc(OCC(=O)O)cc1", "growth": "51.8% (inactive)"}, {"smiles": "COC1OCC(O)C(O)C1O", "note": "(stereo not given)", "growth": "99.1% (inactive)"}, {"smiles": "O=C1C=CC(=CC=C2C=CN(CCCCCCCCCCCO)C=C2)C=C1", "growth": "26.3% (inactive)"}, {"smiles": "CC1=CC(C)=Nc2ccc(Cl)cc2N1", "growth": "108% (inactive)"}, {"smiles": "COc1ccc(CC(=O)c2ccc(O)cc2O)cc1", "growth": "104% (inactive)"}, {"smiles": "O=C1NC(=O)c2cc([N+](=O)[O-])ccc21", "growth": "103% (inactive)"}, {"smiles": "COc1c(O)cc2oc3cc(O)c(CC=C(C)C)c(O)c3c(=O)c2c1CC=C(C)C", "growth": "54% (inactive)"}, {"smiles": "CSC1SCC2C(=O)N(C)C(C(C)C)C(=O)OCC(NC(=O)c3cnc4ccccc4n3)C(=O)NC(C)C(=O)N(C)C1C(=O)N(C)C(C(C)C)C(=O)OCC(NC(=O)c1cnc3ccccc3n1)C(=O)NC(C)C(=O)N2C", "note": "(stereo not given)", "growth": "-8.18% (active)"}, {"smiles": "O=C(Nc1ccc(C(=O)O)c(O)c1)c1ccccc1", "growth": "98.9% (inactive) and 93.7% (inactive)"}, {"smiles": "CCC(C)(C)c1cc(O)c(C(C)(C)CC)cc1O", "growth": "43.4% (inactive)"}, {"smiles": "Clc1cc(Cl)c(Cl)nn1", "growth": "115% (inactive)"}, {"smiles": "CC(=O)Nc1cc(C)ccc1C", "growth": "99.9% (inactive)"}, {"smiles": "OC(CN1CCCC2CCCCC21)c1cc2ccccc2c2ccccc12", "note": "(stereo not given)", "growth": "42.3% (inactive)"}, {"smiles": "C[n+]1c2cc(N)ccc2cc2ccc(N)cc21", "growth": "-23.9% (active) and 5.67% (active) and -26.5% (active)"}, {"smiles": "N=S(c1ccccc1[N+](=O)[O-])c1ccccc1[N+](=O)[O-]", "growth": "85.8% (inactive)"}, {"smiles": "COC(=O)C1C(O)C(C)C(O)C(C)C=C(C)C2=C3C(=C(C)C(=O)c4c(O)c(c(C)c(OC(C)=O)c43)NC(=O)C(C)=C/C=C\\C(C)C(O)C(C)C1O)OCO2", "note": "(stereo not given)", "growth": "119% (inactive)"}]}, {"system": "EKVX NSCLC", "test": "NCI-60 one-dose screen, 48 h (100 = growth as untreated, 0 = no growth, -100 = all killed)", "conditions": "100 µM", "description": "as §1, §2, §3, §4", "values": [{"smiles": "O=c1ccn(C2CC(O)C(COC(c3ccccc3)(c3ccccc3)c3ccccc3)O2)c(=O)[nH]1", "note": "(stereo not given)", "growth": "52.8% (inactive)"}]}]}
